High-throughput results: PubChem, National Center for Advancing Translational Sciences (NCATS)
Hits are enriched below; roughly 18% of the tested compounds scored in any of these assays.
PLK1 PBD inh: blocks phosphopeptide binding to human PLK1 polo-box domain; P53350; Plk1 PBD binding of FITC phosphopeptide, fluorescence polarization; Potency, µM, hits mostly inhibitors; 360,000 compounds, 2.8% hits; AID 720504; further: series mostly up to about 57 µM; nearly all actives have a fitted effect of over 65% in size
TDP1 cell noCPT: qHTS for Inhibitors of human tyrosyl-DNA phosphodiesterase 1 (TDP1): qHTS in cells in absence of CPT; AID 686978, 2013; Potency, µM (highest dose often 46.2 µM), usual class: inhibitors; DT40 Tdp1-/- hTDP1 cells, no CPT, ATP luminescence, 48 h; 420,000 compounds, 15% hits; further: nearly all actives have a fitted effect of over 55% in size
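Luminescent ATP content (CellTiter-Glo) served as the growth readout. Knockout chicken DT40 cells expressing human TDP1 were exposed to compounds without camptothecin for a minimum 48 hr at 37 °C.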
VDR inh: blocks the human vitamin D receptor. Potency, µM, actives largely listed as inhibitors. P11473. VDR-SRC2-3 peptide fluorescence polarization, 2 h. 400,000 compounds, 0.93% hits
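Two reagent solutions held at 4 deg C in the dark were dispensed, compounds pinned at 23 nl, and the mixture incubated 2 h at room temperature. Read-out: fluorescence polarization of VDR–SRC2-3 peptide binding.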
DT40 TDP1 CPT: growth inhibition of DT40 Tdp1-/-;hTDP1 cells with camptothecin (screen for TDP1 inhibitors); 420,000 compounds, 12% hits; chicken DT40 Tdp1-/-;hTDP1 cells + 20 nM CPT, ATP luminescence, 48 h; Potency, µM (highest dose often 46.2 µM), actives largely listed as inhibitors; further: nearly all actives have a fitted effect of over 55% in size
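Chicken DT40 Tdp1-/- cells complemented with human TDP1, 400 cells/well, exposed to compounds plus 20 nM camptothecin for at least 48 h at 37 C; viability read as ATP content by CellTiter-Glo luminescence.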
TDP1 block: inhibitors of human tyrosyl-DNA phosphodiesterase TDP1 | 350,000 compounds, 0.28% hits | Potency, µM (doses to about 130 µM), usual class: inhibitors | Q9NUW8 | AID 485290 | recombinant TDP1, AlphaScreen DNA substrate cleavage; further: nearly all actives have a fitted effect of over 40% in size
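AlphaScreen read-out: signal falls as enzyme removes the 3' tyrosine-FITC from a 5'-biotinylated DNA oligo (15 nM, 5 min, RT). Enzyme was E. coli-made recombinant Tdp1 at 1 nM, exposed to compound for 15 min beforehand; beads 10 ug/ml, 10 min.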
KAT2A inh: blocks human GCN5L2 histone acetyltransferase | Q92830 | GCN5L2 HAT assay, ThioGlo1 CoA-SH fluorescence | Potency, µM (titrated, usually from 58.9 µM), most hits filed as inhibitors | 390,000 compounds, 0.21% hits
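ThioGlo1-coupled HAT assay: 20nM GCN5L2, 70uM acetyl-CoA, 75uM H3(1-25) peptide, pH 7.5. Fluorescence read at 340/540nm at start and after 20 min at room temperature.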
A number is an active result; . = inactive; ? = inconclusive; / = no result given; ! = not confirmed by another sample; [ ] = another dose, or the depositor's remark. The call rests on the fitted dose curve; in most records, active means well fitted curve in the direction sought with a large enough effect; inconclusive means small, poorly fitted or top-dose-only effect, or another doubt; inactive means no such curve, though single readings can be large; an effect the other way counts as inactive or inconclusive.

SMILES	PLK1 PBD inh	TDP1 cell noCPT	VDR inh	DT40 TDP1 CPT	TDP1 block	KAT2A inh
COc1ccc(NC(=O)C2CCCN(S(=O)(=O)c3ccc4c(c3)CCCC(=O)N4)C2)cc1OC (stereo not given)	/	/	.	/	.	.
COc1ccc(-c2nn3c(=O)cc(CN4CCN(C(=O)c5ccc(C(C)(C)C)cc5)CC4)nc3s2)cc1	/	2.9µM	.	3.3µM	.	.
Cc1cccc(N2CCN(c3ccc4cc(S(=O)(=O)N5CCC(C)CC5)ccc4n3)CC2C)c1 (stereo not given)	/	.	.	.	.	.
CC[C@H](C)[C@H](NC(=O)[C@H](CO)NC(=O)[C@H](CC(N)=O)NC(=O)[C@H](CC(C)C)NC(=O)[C@H](Cc1ccc(O)cc1)NC(=O)[C@H](CCCCN)NC(=O)[C@H](CCCCN)NC(=O)[C@@H](NC(=O)[C@H](C)NC(=O)[C@H](CCSC)NC(=O)[C@H](CCC(N)=O)NC(=O)[C@H](CCCCN)NC(=O)[C@H](CCCNC(=N)N)NC(=O)[C@H](CC(C)C)NC(=O)[C@H](CCCNC(=N)N)NC(=O)[C@@H](NC(=O)[C@H](Cc1ccc(O)cc1)NC(=O)[C@H](CC(N)=O)NC(=O)[C@H](CC(=O)O)NC(=O)[C@@H](NC(=O)[C@H](Cc1ccccc1)NC(=O)[C@@H](NC(=O)[C@H](C)NC(=O)[C@H](CC(=O)O)NC(=O)[C@H](CO)NC(=O)[C@@H](N)Cc1cnc[nH]1)C(C)C)[C@@H](C)O)[C@@H](C)O)C(C)C)C(=O)N[C@@H](CC(C)C)C(=O)N[C@@H](CC(N)=O)C(N)=O	/	/	.	/	.	.
Cc1ccc(NC(=O)CN2C(=O)NC(C)(C3CC3)C2=O)cc1S(=O)(=O)N1CCCCC1 (stereo not given)	.	.	.	?	.	.
CCCCN(C)C(=O)Cn1cnc2sc(C)c(S(=O)(=O)N3CCC(C)CC3)c2c1=O	/	.	.	.	.	.
N#Cc1ccc(OCC(=O)NNC(=S)NC(=O)C2CC2)cc1	.	20.6µM	.	?	.	.
c1ccc(-c2nc3ccccc3[nH]2)cc1	.	.	.	?	/	?
C[C@]12CC[C@@H]3c4ccc(O)cc4CC[C@H]3[C@@H]1CC[C@@H]2O	.	23µM	.	?	.	.
CCOC(=O)/C(C#N)=N/Nc1c(C)n(C)n(-c2ccccc2)c1=O	.	16µM	.	16µM	.	?
C=Cc1ccc(CSc2nc(-c3ccccc3C)nc3c2Cc2c(CO)cnc(C)c2O3)cc1	/	20.6µM	.	?	.	.
Cc1nc(C)c(C(=O)N/N=C/c2ccco2)s1	.	?	.	.	.	.
CCCOc1ccc(C(=O)NNC(=S)NC(=O)c2cc(-c3ccc(Cl)cc3)nc3ccccc23)cc1	.	12µM	.	23µM	.	?
O=C(CSc1cn(CC(=O)N2CCCCC2)c2ccccc12)NCc1ccc(F)cc1	/	?	.	?	.	.
Cc1ccccc1CN1c2ccccc2-c2nc(SCC(=O)c3ccccc3)ncc2S1(=O)=O	/	.	.	.	.	.
CCN1CCN(Cc2ccc(NC(=O)c3ccc(C)c(NC(=O)C(=O)c4c[nH]c5ccccc45)c3)cc2C(F)(F)F)CC1	.	2.59µM	.	2.59µM	.	.
Cc1c(Cl)cccc1N1CC(C)(C)C1=O	27µM	.	.	.	.	.
O=C(CSc1cn(CCNC(=O)c2ccccc2F)c2ccccc12)Nc1ccc(F)cc1	/	23µM	.	23µM	.	.
Cn1c(CCN2CCN(c3ccccn3)CC2)nc2cc(NC(=O)COc3ccc(Cl)cc3)ccc21	.	4.11µM	.	18.4µM	.	.
COc1ccc(N(CC(=O)NCCSc2ccccn2)S(=O)(=O)c2ccccc2)c(OC)c1	.	20.6µM	.	?	/	.
COC(=O)c1c(NC(=O)CSc2nnc(-c3ccco3)n2C)sc(C)c1C	29.9µM	?	?	.	.	.
CC(C)(C)c1ccc(C(=O)N2CCCN(C(=O)c3ccc(C(C)(C)C)cc3)CC2)cc1	.	13µM	.	?	.	.
Cc1cc(C)c(NC(=O)CCC(=O)N2Cc3ccccc3Oc3ncccc32)c(C)c1	/	?	.	?	.	.
CC(C)(C)NC(=O)CCCCCCCC(=O)NC(C)(C)C	.	.	.	.	.	.
Cc1cc(C(=O)N/N=C/c2cc([N+](=O)[O-])ccc2O)c2ccccc2n1	.	4.6µM	.	5.2µM	.	.
SMILES	PLK1 PBD inh	TDP1 cell noCPT	VDR inh	DT40 TDP1 CPT	TDP1 block	KAT2A inh
Cc1ccc(S(=O)(=O)c2nnn3c2nc(NCc2ccc(F)cc2)c2sccc23)cc1C	/	?	.	?	.	.
O=C(CNC(=O)c1ccc(F)cc1)c1ccc(Cl)cc1	.	?	.	?	.	.
O=C(Nc1nnc([C@@H]2C[C@H](O)[C@@H](CO)O2)s1)c1c(F)cccc1F	.	.	/	.	/	/
O=c1[nH]c(CSc2ncccn2)nc2c1cnn2-c1ccccc1	.	.	.	.	.	.
CCc1nnc(NC(=O)c2cc(S(=O)(=O)N(C)c3ccc(OC)cc3)ccc2Cl)s1	.	.	.	.	.	.
Cc1nc(CC(=O)Nc2ccc(N(C)C)cc2)cs1	/	.	.	.	.	.
CCOc1ccc(S(=O)(=O)Nc2cc(Cl)ccc2OC)c2cccnc12	/	15µM	.	15µM	.	.
CC(C)c1ccc(NC(=O)c2ccccc2NC(=O)C2CCCCC2C(=O)O)cc1 (stereo not given)	.	.	.	.	/	?
O=c1[nH]c(SCc2nc3c(cnn3-c3ccccc3)c(=O)[nH]2)nc2ccccc12	.	20.6µM	.	?	.	.
N#CN=c1snc(-c2ccccc2)n1-c1ccc(Cl)cc1	/	?	.	?	/	/
Cc1cccc(N(CC(=O)NCCSc2ccccn2)S(=O)(=O)c2ccccc2)c1	.	14.6µM	.	?	.	.
O=C(CCN1C(=O)/C(=C\c2ccccc2)SC1=S)Nc1ccc(C(=O)O)cc1	.	.	.	.	/	.
COc1ccc(-c2ccc(OC)c([C@H]3[C@H]4C=CC[C@@H](C)[C@@H]4C(=O)N3Cc3ccccc3)c2)cc1C	.	10µM	.	?	.	.
CCC(Sc1nc2ccccc2c2nc(CCn3cncc3C)nn12)C(=O)Nc1cccc(OC)c1 (stereo not given)	/	?	.	?	.	.
CC1CCCN(C(=O)Cn2nnc(-c3ccc(F)cc3)n2)C1 (stereo not given)	.	.	.	.	.	.
CC(C)CN(C(=O)CN(C)C(=O)Cc1c(F)cccc1Cl)c1c(N)n(CC(C)C)c(=O)[nH]c1=O	.	.	/	.	/	/
CC1CCN(C2=NC(=O)/C(=C/c3cccc(O)c3)S2)CC1	.	?	.	?	/	.
O=C(Oc1c(Cl)cc(Cl)c2cccnc12)c1cccs1	.	?	.	16µM	.	.
Cc1ccc(NC(=O)c2ccc3nc[nH]c3c2)nc1	.	18µM	.	23µM	35µM	.
O=C(CN1C(=O)C2C3C=CC(C4CC34)C2C1=O)NCc1ccco1 (stereo not given)	.	.	.	.	.	.
N=c1n(CC(=O)c2ccc(Br)cc2)c2ccccc2n1Cc1ccccc1	.	6.5µM	.	5.2µM	.	.
Cc1ccc(C(=O)c2oc3ccccc3c2NC(=O)Cc2coc3cc(C)ccc23)cc1	/	?	.	?	.	.
